A selection: hits, their analogues and other compounds. The true share with any hit is near 3%.
Tau fluor counter = counter-screen for tau fibril formation inhibitors; 280,000 compounds, 0.93% hits; tau K18 P301L Alexa594 fluorescence, heparin fibrillization; Potency, µM (titrated, usually from 57.7 µM); note: nearly all actives have a fitted effect of over 55% in size
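Human tau K18 P301L (15 uM unlabeled, 0.24 uM Alexa 594-labeled) in 100 mM sodium acetate pH 7 with 20 uM heparin, 6 hr at 37 C. ThT 30 uM added, 1 hr ambient; Alexa 594 FP and total fluorescence read at 555/632 nm.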
Coupling enz = inhibits coupling enzyme system, counter-screen for aldolase hits. activity change, negative = inhibition, % at 58.2 µM, hits read low. 290,000 compounds, 0.67% hits. coupling enzyme system counterscreen, AmpLite Red fluorescence; in the data active = activity change below about -30%
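Compounds tested against the coupling enzymes alone at 57.5 uM final; readout was AmpLite Red fluorescence (525/598 nm) after 20 min at RT.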
Tau FP inhib = tau fibrillization inhibition (FP); P10636; K18 P301L tau heparin fibrillization, Alexa594 FP, 6 h; Potency, µM (top dose mostly 57.7 µM), usual class: inhibitors; 280,000 compounds, 0.39% hits; AID 1468; note: nearly all actives have a fitted effect of over 55% in size
Target sequence (P10636 561-689 P618L limits assumed): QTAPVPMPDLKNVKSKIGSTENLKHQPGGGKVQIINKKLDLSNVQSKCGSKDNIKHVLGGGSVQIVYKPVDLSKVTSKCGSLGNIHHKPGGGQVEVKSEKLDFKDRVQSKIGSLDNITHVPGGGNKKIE
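K18 P301L tau (15 uM unlabeled/0.24 uM Alexa 594-labeled, final) + compound + heparin 20 uM final; 100 mM NaOAc pH 7; 6 hr 37 C; ThT 30 uM final added, 1 hr RT; FP ex 555/em 632 nm.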
Tau ThT inhib = tau fibrillization inhibition (ThT binding); recombinant tau K18 P301L (four-repeat tau fragment), heparin-induced fibrillization, ThT fluorescence; 270,000 compounds, 2.1% hits; Potency, µM (top dose mostly 57.4 µM), hits mostly inhibitors; P10636; AID 1460; note: nearly all actives have a fitted effect of over 55% in size
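Heparin-induced fibrillization of the P301L-mutant K18 repeat-domain fragment of human tau was followed by ThT binding in quantitative high-throughput format.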
KDM4E inh = JMJD2E (human) inhibition | B2RXH2 | JMJD2E catalytic domain, FDH-coupled NADH fluorescence (FDH is formaldehyde dehydrogenase) | AID 2147 | Potency, µM (series often up to 57.1 µM), hits mostly inhibitors | 230,000 compounds, 1.6% hits; active = well fitted inhibition curve with a large enough effect, not every such curve was filed as active; inconclusive = small, poorly fitted or top-dose-only effect, or another doubt; inactive = no such curve, though single readings can be large or run the other way; note: nearly all actives have a fitted effect of over 50% in size
Target sequence (B2RXH2 1-337 limits assumed): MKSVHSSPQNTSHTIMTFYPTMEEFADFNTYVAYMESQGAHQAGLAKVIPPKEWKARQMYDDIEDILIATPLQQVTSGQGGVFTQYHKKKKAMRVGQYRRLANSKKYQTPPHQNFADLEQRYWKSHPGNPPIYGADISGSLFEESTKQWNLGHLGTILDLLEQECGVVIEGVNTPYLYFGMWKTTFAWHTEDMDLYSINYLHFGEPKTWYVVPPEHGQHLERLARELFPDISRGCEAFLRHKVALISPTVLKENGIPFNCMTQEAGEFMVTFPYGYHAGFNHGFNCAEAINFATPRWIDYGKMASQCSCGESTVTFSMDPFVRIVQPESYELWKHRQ
Of the large screens only hits and unclear results are named; the others gave an inactive call; [ ] = dose if it differs, or a comment. Unless noted, calls come from the whole dose curve; as a rule, active = well fitted curve in the direction sought with a large enough effect; inconclusive = small, poorly fitted or top-dose-only effect, or another doubt; inactive = no such curve, though single readings can be large; an effect the other way counts as inactive or inconclusive.

CCCCc1nc2c(c3c1C[C@H](C)OC3)CN(S(=O)(=O)c1ccc(NC(C)=O)cc1)CC2	none
CCOC(=O)c1c(C)[nH]c(CCC(=O)NCc2cccc(OC)c2)c1C	none (no result: Coupling enz, KDM4E inh)
Cc1cc(C)n(CCC(=O)N/N=C/c2ccc(O)cc2O)n1	KDM4E inh 14µM
O=C(NCc1ccccc1)[C@]1(C(F)(F)F)C[C@H](CCCO)CCCO1	none (no result: Tau fluor counter, Tau FP inhib, Tau ThT inhib, KDM4E inh)
COc1ccc2c(c1)c(CC(=O)Nc1c(C)cccc1C)c(C)n2C(=O)c1ccc(Cl)cc1	none (no result: Coupling enz, KDM4E inh)
CCOC(=O)c1scc(-c2ccccc2)c1S(=O)(=O)N1CCN(c2ccccc2OC)CC1	none (no result: Coupling enz, KDM4E inh)
CCOC(=O)c1c(C)[nH]c(N=Nc2cccc(OC)c2)c1C	Tau fluor counter inconclusive, Tau ThT inhib 5µM
CCOC(=O)c1ccc(CC(=O)c2oc3cc(O)ccc3c2C)o1	Tau fluor counter inconclusive, Tau ThT inhib inconclusive, KDM4E inh inconclusive
OCCCCNc1cccc2ccccc12	Tau fluor counter inconclusive, Coupling enz -41, Tau ThT inhib inconclusive, KDM4E inh inconclusive
O=c1[nH]c2ccccc2c2nc3ccccn3c12	KDM4E inh inconclusive
O=C(CN1C(=O)S/C(=C\c2ccc(Cl)cc2)C1=O)NNC(=O)c1ccccc1O	Tau FP inhib inconclusive, KDM4E inh 18µM
CCOC(=O)c1cc(-c2ccc(/C=C3/C(=O)NC(=O)C(C#N)=C3C)o2)ccc1Cl	Tau fluor counter inconclusive, Tau ThT inhib inconclusive, KDM4E inh inconclusive
C[Si](C)(C/C=C/CC[C@H](O)C1=CCCCC1=O)c1ccccc1	none
CC[C@H](C)N	none (no result: Tau fluor counter, Tau FP inhib, Tau ThT inhib, KDM4E inh)
Cc1nc([N+](=O)[O-])cn1CCC#N	none
Cc1ccc(NC(=O)Nc2nnc(SCC(=O)N3CCCCC3)s2)cc1	Tau fluor counter inconclusive, Tau FP inhib inconclusive (no result: Coupling enz, KDM4E inh)
O=C(Cn1c(=O)n(Cc2nc(-c3ccccc3)no2)c(=O)c2ccccc21)Nc1cccc(Cl)c1	Tau FP inhib 28µM, Tau ThT inhib inconclusive (no result: Coupling enz, KDM4E inh)
O=[N+]([O-])c1ccccc1-c1ccc(C(=S)N2CCN(c3ccccc3)CC2)o1	Tau fluor counter inconclusive, Tau ThT inhib 11µM
COc1ccc(OC)c2sc(N3CCN(C(=O)c4ccc5c(c4)CCCC5)CC3)nc12	Tau ThT inhib inconclusive (no result: Coupling enz, KDM4E inh)
COc1cccc(NS(=O)(=O)c2ccc3[nH]cc(C(=O)NCCc4ccc(C)cc4)c(=O)c3c2)c1	Tau fluor counter inconclusive, Tau FP inhib inconclusive (no result: Coupling enz, KDM4E inh)
COCCNC(=O)c1ccc(-n2c(-c3ccccc3)cc3c2CCCCC3)cc1	Tau fluor counter inconclusive, Tau FP inhib 25.1µM (no result: Coupling enz, KDM4E inh)
CN(C)c1ccc(C(=O)Nc2nc3c(s2)CCCC3)cc1	Tau fluor counter inconclusive, Tau ThT inhib 7.94µM, KDM4E inh inconclusive
Oc1ccccc1C(Nc1nccs1)c1ccc2cccnc2c1O (configuration not stated)	Tau fluor counter inconclusive, Tau ThT inhib 20µM, KDM4E inh inconclusive
C[C@@H]1CN=C2N(CCNC(=O)CCC3CCCCC3)[C@H](Cc3ccc(O)cc3)CN21	none
COc1ccc(Nc2cc(C)nc(NCc3ccccc3)n2)cc1	Tau fluor counter 35µM[quencher], Tau ThT inhib inconclusive
O=C(/C=C/c1ccc(-c2ccccc2[N+](=O)[O-])o1)c1ccco1	Tau fluor counter inconclusive, Tau ThT inhib 18µM
O=C(Nc1nnc(-c2ccc(F)cc2)s1)Nc1ccccc1F	none (no result: Tau ThT inhib)
CCCCC(=O)Nc1nc(C)c(-c2csc(Nc3ccccc3OC)n2)s1	Tau fluor counter 16µM[quencher], Tau ThT inhib inconclusive
O=C(N/N=C1\CCc2ccccc21)c1ccccc1O	Tau ThT inhib inconclusive, KDM4E inh inconclusive
O=C(NCc1ccccc1Br)c1cnc2sc(N3CCCCCC3)nn2c1=O	none (no result: Coupling enz, KDM4E inh)
COC1=C(Nc2ccc(OC)cc2)C(=O)c2ccccc2C1=O	Tau fluor counter inconclusive, Coupling enz -34, Tau FP inhib inconclusive, Tau ThT inhib 11µM, KDM4E inh 4µM
CC1=Nc2ccccc2/C1=C\c1sc(Nc2ccc(C)cc2)nc1O	Tau fluor counter 11µM[quencher], Tau FP inhib inconclusive, Tau ThT inhib 7.9µM
COc1cccc(C2NC(=S)NC3=C2CCc2ccccc23)c1 (configuration not stated)	Tau fluor counter inconclusive, Coupling enz -43.3, Tau FP inhib inconclusive, Tau ThT inhib inconclusive
O=C(Nc1ccc(C2=NCCN2)cc1)c1ccc(C(=O)Nc2ccc(C3=NCCN3)cc2)c([N+](=O)[O-])c1	Tau fluor counter inconclusive, Tau ThT inhib 4.5µM
S=C(c1ccc(-c2ccc(Cl)c(Cl)c2)o1)N1CCOCC1	Tau ThT inhib 10µM
COc1ccccc1NC(c1cccnc1)c1ccc2cccnc2c1O (configuration not stated)	Tau ThT inhib inconclusive, KDM4E inh 11µM
COC(=O)CSCc1nc2ccccc2[nH]c1=O	Tau FP inhib inconclusive, Tau ThT inhib 32µM, KDM4E inh inconclusive
Cn1c(N/N=C/c2c[nH]c3ccccc23)nc2ccccc21	Tau fluor counter 16µM[quencher], Tau ThT inhib 4.5µM, KDM4E inh inconclusive
CCOC(=O)c1cnc2ccc(C)cc2c1Nc1ccc(N2CCOCC2)cc1	Tau fluor counter inconclusive, Tau FP inhib inconclusive, Tau ThT inhib 28µM
CC(=O)Nc1ccc(NC(=O)CCc2nc3cccnc3n2Cc2cccs2)cc1	Tau ThT inhib inconclusive (no result: Coupling enz, KDM4E inh)
COc1ccc2nc(Nc3ccccc3OC)sc2c1	Tau fluor counter inconclusive, Tau ThT inhib 13µM
CC1(C)CC(=O)/C(=C(\O)Cc2ccccc2)C(=NCCCCCC(=O)O)C1	none
CCCCOc1cccc(C(=O)N(Cc2ccc(C)o2)c2ccccn2)c1	none (no result: Coupling enz, KDM4E inh)
CN(C)c1ccc(P(=O)(OCc2ccccc2)C(O)c2ccncc2)cc1 (configuration not stated)	Tau ThT inhib inconclusive, KDM4E inh 20µM
Cc1nc(NC(=O)c2ccccc2)sc1-c1csc(Nc2cccc(Cl)c2)n1	Tau fluor counter 11µM[quencher], Tau FP inhib inconclusive, Tau ThT inhib 7.9µM, KDM4E inh inconclusive
CCN(CC)c1ccc(NC(=O)c2cnn(-c3ccccc3)c2-n2cccc2)c(C)c1	Tau ThT inhib inconclusive (no result: Coupling enz, KDM4E inh)
